The list is not random: actives were taken first. Their share in the collection is about 2.5%.
MEKK3 PB1 HTS = modulators (inhibitors or enhancers) of MEK5 binding to human MEKK3 PB1 domain. Q99759. bead-based flow cytometry, Alexa488-MEK5 binding to MEKK3; actives lie on both sides; 0 = blocked by unlabeled MEK5, 100 = vehicle. binding response (% of control), % at 10 µM. hit rate 1.4% among 290,000;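 active = binding response more than 3 SD above or below the average of its plate-row segment, actives on both sides; inconclusive = wells at one plate position flagged as instrument error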;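 also: Alexa488 bead fluorescence after subtracting the streptavidin-only scavenger bead signal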
Target sequence (Q99759 whole entry, looked up, the tested form may be a part): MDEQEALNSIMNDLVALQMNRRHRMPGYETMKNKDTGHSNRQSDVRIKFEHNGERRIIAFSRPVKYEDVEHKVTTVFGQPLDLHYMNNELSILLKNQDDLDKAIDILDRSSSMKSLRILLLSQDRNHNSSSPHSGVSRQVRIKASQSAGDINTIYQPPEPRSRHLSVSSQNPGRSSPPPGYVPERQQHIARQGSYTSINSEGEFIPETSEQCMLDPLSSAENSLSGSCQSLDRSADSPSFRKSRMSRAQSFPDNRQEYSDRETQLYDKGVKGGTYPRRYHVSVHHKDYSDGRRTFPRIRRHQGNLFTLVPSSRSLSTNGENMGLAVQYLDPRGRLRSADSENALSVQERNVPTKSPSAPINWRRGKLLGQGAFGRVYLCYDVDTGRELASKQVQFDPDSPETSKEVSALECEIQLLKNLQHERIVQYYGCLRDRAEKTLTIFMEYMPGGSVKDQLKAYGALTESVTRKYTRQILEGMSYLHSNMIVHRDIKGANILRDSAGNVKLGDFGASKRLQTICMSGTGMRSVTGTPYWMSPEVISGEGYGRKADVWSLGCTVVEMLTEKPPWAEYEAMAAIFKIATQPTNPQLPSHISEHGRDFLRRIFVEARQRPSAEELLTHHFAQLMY
UBC13 inh = blocks human UBC13 polyubiquitin chain formation; AID 485273; TR-FRET; hit rate 0.47% among 330,000; inhibition, % at 20 µM; in the data active = inhibition above about 45%, passing the limit was not always enough; inconclusive = no clear call, values can overlap the other calls
MEKK2mut PB1 HTS = signal of MEK5 binding to mutant human MEKK2 PB1 domain; bead flow cytometry, Alexa488-MEK5 binding to MEKK2 mutant; hit rate 0.35% among 290,000; percent response, % at 10 µM; in the data active = percent response above about 24%, passing the limit was not always enough
Rce1 inh = inhibitors of yeast Ras-converting enzyme. Q03530. yeast membranes, quenched prenylated peptide cleavage fluorescence. calls only. hit rate 0.27% among 290,000. AID 2563;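 active = fall in fluorescence gain of 50% or more versus controls, with final raw signal at or below 3038400; inconclusive = same 50% fall but final raw signal above 3038400; inactive = fall in fluorescence gain under 50%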;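 also: plate controls were neutral control wells for no effect and wells lacking membranes for full effect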
MEKK2 WT-MEK5 = raises or lowers MEK5 binding to wildtype human MEKK2 PB1 domain; Q9Y2U5; binding response (% of control), % at 10 µM; bead flow cytometry, Alexa488-MEK5 binding to MEKK2 WT; actives lie on both sides; AID 1531; hit rate 1.1% among 290,000; in the data active = binding response below about 67% or above about 130%; inconclusive = no clear call, values can overlap the other calls; inactive = in between
Casp3 UBC13 ctr = inhibits human caspase-3 in UBC13 counter-screen. shares compounds with UBC13 inh. Recombinant caspase-3, Caspase-Glo 3/7 luminescence, 60 min. inhibition, % at 20 µM. hit rate 4% among 1,400;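 active = mean inhibition across replicates above about 26%, limit read from the data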;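 also: plate controls were DMSO with caspase-3 for no effect and DMSO wells lacking enzyme for full effect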
UBC13 conf = human UBC13 polyubiquitin inhibition, confirmed. hit rate 68% among 1,400. inhibition, % at 10 µM. AID 488859. UBC13 polyubiquitination, TR-FRET, biochemical. shares compounds with UBC13 inh; in the data active = inhibition above about 45%; inconclusive = no clear call, values can overlap the other calls
Active calls of the source: *; i = inactive; ? = inconclusive; · = not tested or not shown.

SMILES	MEKK3 PB1 HTS	UBC13 inh	MEKK2mut PB1 HTS	Rce1 inh	MEKK2 WT-MEK5	Casp3 UBC13 ctr	UBC13 conf
O=C(/C=C/c1ccccc1)OCCN1C(=O)c2ccccc2C1=O	93	5	-3	i	96	·	·
O=C(COC(=O)c1cc[n+]([O-])cc1)Nc1ccc(Cl)cc1C(F)(F)F	·	0	·	·	·	·	·
CCN(CC)CCCNc1ncnc2ccccc12	98	8	-1	i	103	·	·
O=[N+]([O-])c1ccc2nc(SCc3cn4ccccc4n3)[nH]c2c1	104	1	19	i	102	·	·
CCOc1ccccc1-c1nc(C(N)=O)c2[nH]c(=O)n(-c3ccc(F)cc3)c2n1	104	65*	8	i	107	3	8
CCCCN(CC)CCNC(=O)c1cc2c(=O)n(C)c3ccccc3c2n1C	97	57*	1	i	107	-1	53*
CCCN(CCC)CCCNC(=O)c1cc2c(=O)n(C)c3ccccc3c2n1C	100	32	2	i	107	·	·
C#CCOCCOCCOCCNc1nc(N2CCN(C(=O)CCCCCCCCCCNC(=O)[C@H]([C@@H](C)CC)n3cc(CCCCN=C(N)N)nn3)CC2)nc(N2CCN(C(=O)CCCCCCCCCCNC(=O)[C@@H]([C@H](C)O)n3cc(C)nn3)CC2)n1	·	123*	·	·	·	-2	125*
CC(C)CC(C(=O)NC(C)(C)C)N(CC1CCCO1)C(=O)c1snc(C(N)=O)c1N (stereo unspecified)	91	78*	-8	i	91	-4	81*
COc1ccc(/C=N/NC(=O)Cc2csc(Nc3cccc(C(F)(F)F)c3)n2)c(OC)c1	·	78*	·	i	·	-2	69*
CC(=O)c1ccc(NC(=S)N2CCCC2)cc1	104	-4	6	i	108	·	·
N#CCC(=O)Nc1ccc(C(=O)NCc2cccc(Cl)c2)cc1	84	16	-7	i	90	·	·
COc1ccc(-c2sc3ccccc3c2C#Cc2cncn2C)cc1	·	59*	·	·	·	-1	44
Cc1cc(N2CCN(C)CC2)nc2ccc(NC(=S)N3CCN(c4ccc(Cl)cc4)CC3)cc12	102	76*	19	i	137	5	70*
CNC(=O)c1ccccc1NC(=O)c1cccc(S(=O)(=O)N2CCC(C)CC2)c1	88	50*	-5	i	89	2	58*
C[C@H](NC(=O)c1ccccc1Cl)C(=O)OCc1cn2cc(Cl)ccc2n1	·	106*	·	·	·	6	4
O=C(CSCC(=O)Nc1ccc2ccccc2c1)NCc1ccccc1	104	5	1	i	105	·	·
O=C(Nc1ccc(Cl)cc1Cl)NC1CCN(S(=O)(=O)c2ccc(F)cc2)CC1	99	-10	2	i	108	·	·
O=C(COC(=O)C1COc2ccccc2O1)Nc1cccc(S(=O)(=O)N2CCCCC2)c1 (stereo unspecified)	98	12	0	i	99	·	·
COc1cc(NC(=S)NCCN2CCOCC2)cc(OC)c1OC	99	61*	0	i	99	4	-5
CCN1C(N(C)CCc2c[nH]c3ccccc23)=N[C@@H](c2cccc(C(F)(F)F)c2)C(C(=O)OC)=C1C	·	60*	·	·	·	-1	49*
NC(=O)CSc1cn(Cc2ccccc2)c2ccccc12	63	7	-12	i	70	·	·
Cc1ccc(S(=O)(=O)Nc2cccc3ncccc23)cc1	95	-10	-4	i	100	·	·
Fc1cccc(-n2cc(-c3ccccc3)c3c(=S)nc[nH]c32)c1	103	56*	0	i	96	0	?
COc1ccccc1[C@@H]1C(c2cccc(C)c2)=NN(c2ccccc2)[C@H]1C(=O)N1CCOC1=O	88	46*	2	i	89	-2	46*
O=C(Nc1ccc(Cl)cc1)/C(=C/c1ccc([N+](=O)[O-])cc1)c1nc2ccccc2s1	104	·	2	·	98	·	·
Cc1c(CCOC(=O)CC23CC4CC(CC(C4)C2)C3)sc[n+]1CC(=O)c1ccc(Br)cc1	·	47*	·	i	·	2	69*
